# PubChem BioAssay
# The source made the active and inactive calls.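 How the source made its calls, unless noted: active means z-score of at least 1.8 in each of two replicates, scored against plate mean and spread of sample wells; inactive means the rest.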
# Columns and labels:
# [1] = viability loss with induced miR-34 in A549 – imaging, A549 dox-inducible miR-34, nuclei and caspase counts, primary screen (AID 1347080;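 active means compounds whose cell count with miR-34 switched on is under 0.7 times the count with it off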; further: test concentration not given here); conditions: A549 miR-34 inducible, Hoechst nuclei count, 48 h
# [2] = MELAS cybrid and Rieske KO viability enhancers – cell-based, MELAS cybrids, Rieske KO mouse fibroblasts, CellTiter-Glo, primary screen (AID 1508586;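 active means mean z-score across replicates of 1.96 or higher in either the MELAS or the Rieske mutant cell line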;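 further: test concentration not given here; z relative to plate mean and SD of compound and empty wells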); conditions: low glucose
# [3] = galactose survival enhancers in mitochondrial complex I cybrids – cell-based, galactose medium, ATP luminescence, primary screen (AID 1645843); conditions: complex I mutant cybrid cells, 72 h, stronger effect = higher value;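 further: positive z means more ATP and so rescue of galactose-driven cybrid death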
# [4] = stronger effect = lower value, cell number ratio, induced over uninduced
# [5] = measured here: relative caspase fold change +Dox/-Dox
# [6] = measured here: total cells with miR-34 induction, stronger effect = lower value
# [7] = measured here: total cells without miR-34 induction
# [8] = MELAS cybrid survival, CellTiter-Glo 48 h, stronger effect = higher value
# [9] = Rieske KO mouse fibroblast survival, CellTiter-Glo 72 h
Structure (SMILES),"fold change [1, 4]","fold change [1, 5]","cell count [1, 6]","cell count [1, 7]","z-score [2, 8]","z-score [2, 9]",z-score [3]
O=C(O)Cc1c[nH]c2ccccc12,0.913 (inactive),0.9,8300,9090,-0.643 (inactive),-0.265,0.49 (inactive)
CC(C)n1cc(-c2cc(C(=O)N(C)Cc3ccncc3)c3cc(F)ccc3n2)cn1,0.953 (inactive),1.49,7910,8290,-1.09 (inactive),0.3,-0.295 (inactive)
CC(O)Cc1cn(C2CCN(c3ncnc4nc[nH]c34)CC2)nn1 (stereo not given),0.957 (inactive),0.915,8270,8650,-0.102 (inactive),-1.64,-0.52 (inactive)
Cc1cnc(CN(C)C(=O)c2n[nH]c3ccccc23)[nH]1,0.891 (inactive),1.39,8830,9910,0.305 (inactive),-0.304,-0.445 (inactive)
Cc1nc(NC(=O)NCC2COc3ccccc3O2)nn1C(C)C (stereo not given),0.958 (inactive),1.49,8560,8940,-0.362 (inactive),0.824,2.15 (active)
COc1cccc(-c2cccc(N)n2)c1F,0.943 (inactive),0.993,9590,10200,0.104 (inactive),-0.26,-0.59 (inactive)
COc1ccc(N2CCN(c3ncnc4sccc34)C(C)C2=O)cc1 (stereo not given),0.791 (inactive),1.18,6180,7810,-0.528 (inactive),-0.443,-0.505 (inactive)
CCNc1ncc(-c2cc(C(=O)N(C)CCN(C)C)c3cc(F)ccc3n2)cn1,0.912 (inactive),2.18,8760,9610,-0.0763 (inactive),-0.44,-0.56 (inactive)
COc1cc(Cn2cnc3nccnc3c2=O)cc(OC)c1,0.919 (inactive),2.53,9000,9790,-0.417 (inactive),-0.582,-0.515 (inactive)
O=S(=O)(O)c1cccc2cccc(Nc3ccccc3)c12,0.946 (inactive),0.486,8990,9500,-0.258 (inactive),-0.0194,0.715 (inactive)
Cc1csc2ncnc(-c3cccc4ncccc34)c12,0.896 (inactive),0.971,7440,8300,0.0854 (inactive),-0.504,-0.49 (inactive)
CCOC(=O)c1c(C)nn(-c2ccc(OC)cc2)c1C,0.895 (inactive),0.849,7720,8620,0.662 (inactive),0.769,0.595 (inactive)
Cc1nn(C)cc1-c1ccnc(NC2CCOC(C)(C)C2)n1 (stereo not given),0.847 (inactive),2.06,8460,9990,-0.0523 (inactive),-0.494,-0.56 (inactive)
CN1CCN(NC(=S)Nc2ccc(S(N)(=O)=O)cc2)CC1,0.87 (inactive),0.82,8440,9700,-0.739 (inactive),0.101,0.425 (inactive)
CC(C)C(=O)N1CCC(CNC(=O)c2ccno2)CC1,0.927 (inactive),0.833,9650,10400,0.208 (inactive),0.293,-0.57 (inactive)
O=c1cc(-c2ccncc2)nc(-c2cccc(CN3CCCC(CO)C3)c2)[nH]1 (stereo not given),0.934 (inactive),0.922,8470,9070,-0.423 (inactive),0.0738,0.08 (inactive)
O=C(O)Cc1cc(=O)[nH]c(=O)[nH]1,0.898 (inactive),0.239,8760,9760,0.622 (inactive),-0.242,-0.13 (inactive)
Cc1cccc2c(C(=O)N3C4CCCCC3CCC4)cc(-c3cncnc3)nc12,0.922 (inactive),1.14,8060,8740,0.139 (inactive),-0.667,-0.275 (inactive)

Structure (SMILES),"fold change [1, 4]","fold change [1, 5]","cell count [1, 6]","cell count [1, 7]","z-score [2, 8]","z-score [2, 9]",z-score [3]
NS(=O)(=O)c1ccc(F)cc1,0.896 (inactive),0.251,9050,10100,0.294 (inactive),-0.158,0.18 (inactive)
Fc1ccccc1-c1cc(NCc2ccncc2)n2nccc2n1,1.06 (inactive),0.296,4240,4020,-1.56 (inactive),-0.13,0.425 (inactive)
CN(C)C(=O)CN(C)C(=O)c1cccc(Nc2ncnc3c2cnn3C)c1,0.866 (inactive),1.54,8650,9990,0.0352 (inactive),-0.276,-0.525 (inactive)
Cc1cnc(NCCCn2cccn2)nc1-c1cnn(C)c1,0.862 (inactive),1.64,9190,10700,-0.223 (inactive),-0.0144,-0.51 (inactive)
COc1nc2ccccc2cc1-c1nnc2ccccn12,0.94 (inactive),1.24,7160,7610,-0.729 (inactive),-1.23,-0.505 (inactive)
O=C(O)c1ccc(-c2ccccc2C(F)(F)F)o1,0.879 (inactive),0.45,8380,9530,0.000745 (inactive),-0.553,0.155 (inactive)
CCNC(=O)c1cccnc1N1CCN(c2ccc(C)cc2C)CC1,0.919 (inactive),1.12,6880,7490,-0.459 (inactive),0.378,-0.485 (inactive)
Cc1ccc(NC(=O)C2CC23CCCCC3)cn1 (stereo not given),0.887 (inactive),0.564,8250,9300,-0.13 (inactive),-0.332,-0.27 (inactive)
COCC1CCCN(Cc2cccc(-c3nc(-c4cccnc4)cc(=O)[nH]3)c2)C1 (stereo not given),0.935 (inactive),1.11,8420,9010,-0.479 (inactive),0.644,0.175 (inactive)
CCc1ccc(-c2nn(CC(=O)Nc3cnn(C)n3)c3ccccc23)cc1,0.895 (inactive),1.48,6460,7220,-0.0449 (inactive),-0.314,1.09 (inactive)
CCn1ncc(NC(=O)Cn2nc(C)c(-c3cccc(C(C)=O)c3)c2C)n1,0.83 (inactive),2.28,2420,2910,-0.514 (inactive),-0.567,-0.465 (inactive)
COc1ccc(CCC(=O)O)cc1OC,0.922 (inactive),0.518,8510,9240,-0.767 (inactive),-0.44,-0.02 (inactive)
Cc1nn(C)cc1-c1ccnc(N2CCCN(c3ccc(F)cc3)CC2)n1,0.74 (inactive),1.79,3170,4290,-0.739,2.39,0.77 (inactive)
c1ccc(-c2noc(-c3cccc4cccnc34)n2)nc1,0.892 (inactive),1.13,7790,8740,-0.283 (inactive),1.05,0.93 (inactive)
CN(CCn1cccn1)Cc1ccc(-c2nc(-c3cccnc3)cc(=O)[nH]2)cc1,0.951 (inactive),1.22,8710,9150,-0.265 (inactive),0.251,0.18 (inactive)
O=c1c(-c2ccc(O)cc2)coc2cc(OC3OC(CO)C(O)C(O)C3O)ccc12 (stereo not given),1.06 (inactive),0.687,5800,5490,0.694 (inactive),-0.345,0.515 (inactive)
O=C(O)CN(CCO)CCO,0.873 (inactive),0.542,8460,9690,-0.0565 (inactive),-0.265,0.37 (inactive)
